Data as given in PubChem BioAssay.
Several values for one entry are separate records, joined by “and”; a condition that tells them apart may be missing. Equal entries are not always repeated. Activity calls are given as the source filed them. Unless noted, the rule behind the calls is not given here.

How the values were obtained:
[1] = tested on: Wnt5a (protein binding on small-molecule microarray); test: small molecules binding Wnt5a protein – biophysical, small-molecule microarray, 635/667 nm fluorescence, primary screen (AID 1142); details: 635 nm fluorescence, higher = more signal;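 note: fluorescence read at 667 nm with signal to noise per printed feature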
[2] = ATP-based viability of Huh7 replicon cells – cell-based, CellTiter-Glo luminescence, basal, 48 h, cytotoxicity control for HCV replication inhibitor project, primary screen (AID 1143); details: higher = more signal, called active from +8 up or from −8 down;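 note: Huh7 hepatoma cells carrying a hepatitis C replication reporter with no stimulus; test concentration not given here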
[3] = Pseudomonas biofilm growth suppression – PAO1 strain, BacTiter-Glo luminescence, LB-PBS, primary screen (AID 1144); details: P. aeruginosa PAO1 biofilm, 12 h, higher = more signal
[4] = basal CRE-LacZ reporter activity in PC12 – cell-based, unstimulated, primary screen (AID 1145); details: no forskolin, luminescence, 4.5 h, higher = more signal, called active from +8 up or from −8 down
[5] = forskolin-driven CRE-LacZ activity in PC12 – cell-based, CRE-LacZ reporter, forskolin-stimulated, primary screen (AID 1146); details: luminescence, 4.5 h, higher = more signal, called active from +8 up or from −8 down;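 note: PC12 cells with 6xCRE LacZ reporter stimulated by forskolin 10 µM; beta-galactosidase reporter signal reflecting CREB driven transcription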
[6] = target: Streptavidin (Streptomyces avidinii) (UniProt P22629); test: compounds binding control protein streptavidin – biophysical, small-molecule microarray, 635/667 nm fluorescence, artefact control for SMM compound annotation, primary screen (AID 1147); details: higher = more signal;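 note: signal reflects streptavidin binding to arrayed compounds as a control protein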
[7] = probe aInhba binding on compound microarray – biochemical, small-molecule microarray, 635/667 nm fluorescence, primary screen (AID 1148); details: higher = more signal;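 note: score merges 667nm spot fluorescence with signal-to-noise for antibody binding to printed compounds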
[8] = target: Torsin-1A (Homo sapiens) (UniProt O14656); test: TOR1A wild-type binding on microarray – cell lysate, small-molecule microarray, lysate, 635/667 nm, primary screen (AID 1149); details: COS7 hTOR1A-WT lysate, 635 nm fluorescence, higher = more signal
[9] = target: Torsin-1A (Homo sapiens) (UniProt O14656); test: torsin A mutant lysate binding on microarrays – cell lysate, small-molecule microarray, COS7 lysate, 635/667 nm fluorescence, primary screen (AID 1150); details: COS7 hTOR1A mutant lysate, 635 nm fluorescence, higher = more signal;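 note: score pools 667 nm emission and signal to noise measuring lysate protein binding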
[10] = tested on: Sonic hedgehog protein (Shh); test: Sonic hedgehog microarray binding compounds – biochemical, small-molecule microarray, 635/667 nm fluorescence, primary screen (AID 1151); details: 635 nm fluorescence, higher = more signal;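 note: Shh protein binding to compounds spotted on small-molecule microarray slides; score combines spot fluorescence intensity with signal-to-noise across triplicate slides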
[11] = optical density shifts of acrAB sulA E. coli – strain DRC41, OD650, 48 h, E. coli filamentation inducer project, primary screen (AID 1152); details: higher = more signal, called active from +8 up or from −8 down;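 note: E. coli MC1000 strain DRC41 lacking acrAB efflux pump and sulA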
[12] = probe aLefty1 binding on compound microarray – biochemical, small-molecule microarray, 635/667 nm fluorescence, primary screen (AID 1153); details: higher = more signal;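 note: score merges spot fluorescence with signal-to-noise ratio from the scanned slide images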
[13] = plasmodial surface anion channel blockers, osmotic lysis – cell-based, P. falciparum Indochina, OD700, 1 h, primary screen (AID 1154); details: P. falciparum Indochina infected RBC osmotic lysis, higher = more signal, called active from +8 up or from −8 down
[14] = plasmodial surface anion channel blockers, osmotic lysis – cell-based, P. falciparum Indochina, OD700, 2 h, primary screen (AID 1155);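 note: lysis reports solute entry through the parasite surface anion channel PSAC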; details: P. falciparum Indochina infected erythrocytes, higher = more signal, called active from +8 up or from −8 down
[15] = changes in parasitized red cell lysis, either direction – P. falciparum Indochina, OD700, 3 h, PSAC antagonist project, primary screen (AID 1156); details: P. falciparum-infected erythrocytes, osmotic lysis, higher = more signal, called active from +8 up or from −8 down
[16] = plasmodial surface anion channel blockers, osmotic lysis – cell-based, P. falciparum Indochina, OD700, 18 h, primary screen (AID 1157); details: P. falciparum Indochina infected erythrocytes, osmotic lysis OD700, 18 h; higher = more signal, called active from +8 up or from −8 down
[17] = S6 kinase pathway phospho-S6 level changes – cell-based, A549, cytoblot, luminescence, serum-stimulated, primary screen (AID 1158); details: 5 h, higher = more signal;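 note: serum-stimulated A549 lung adenocarcinoma cells; signal is phosphorylated S6 detected by cytoblot immunostaining with HRP secondary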
[18] = target: NADPH oxidase 2 (Homo sapiens) (UniProt P04839); test: compounds shifting NOX2 Amplex Red fluorescence – cell-based, HEK293-NOX2, PMA-stimulated, NOX inhibitor project, primary screen (AID 1159); details: 45 min, higher = more signal, called active from +8 up or from −8 down; note: test concentration not given here
[19] = target: NADPH oxidase 4 (Homo sapiens) (UniProt Q9NPH5); test: compounds shifting NOX4 Amplex Red fluorescence – cell-based, HEK293-NOX4, tetracycline-induced, NOX inhibitor project, primary screen (AID 1160); details: HEK293-NOX4, Amplex Red H2O2 fluorescence, 45 min; higher = more signal, called active from +8 up or from −8 down
[20] = target: NADPH oxidase 5 (Homo sapiens) (UniProt Q96PH1); test: compounds shifting NOX5 Amplex Red fluorescence – cell-based, HEK293-NOX5, NOX inhibitor project, primary screen (AID 1161); details: HEK293-NOX5, ionomycin, 45 min, higher = more signal
Chain of NADPH oxidase 5 (Homo sapiens) (Q96PH1 whole entry, looked up): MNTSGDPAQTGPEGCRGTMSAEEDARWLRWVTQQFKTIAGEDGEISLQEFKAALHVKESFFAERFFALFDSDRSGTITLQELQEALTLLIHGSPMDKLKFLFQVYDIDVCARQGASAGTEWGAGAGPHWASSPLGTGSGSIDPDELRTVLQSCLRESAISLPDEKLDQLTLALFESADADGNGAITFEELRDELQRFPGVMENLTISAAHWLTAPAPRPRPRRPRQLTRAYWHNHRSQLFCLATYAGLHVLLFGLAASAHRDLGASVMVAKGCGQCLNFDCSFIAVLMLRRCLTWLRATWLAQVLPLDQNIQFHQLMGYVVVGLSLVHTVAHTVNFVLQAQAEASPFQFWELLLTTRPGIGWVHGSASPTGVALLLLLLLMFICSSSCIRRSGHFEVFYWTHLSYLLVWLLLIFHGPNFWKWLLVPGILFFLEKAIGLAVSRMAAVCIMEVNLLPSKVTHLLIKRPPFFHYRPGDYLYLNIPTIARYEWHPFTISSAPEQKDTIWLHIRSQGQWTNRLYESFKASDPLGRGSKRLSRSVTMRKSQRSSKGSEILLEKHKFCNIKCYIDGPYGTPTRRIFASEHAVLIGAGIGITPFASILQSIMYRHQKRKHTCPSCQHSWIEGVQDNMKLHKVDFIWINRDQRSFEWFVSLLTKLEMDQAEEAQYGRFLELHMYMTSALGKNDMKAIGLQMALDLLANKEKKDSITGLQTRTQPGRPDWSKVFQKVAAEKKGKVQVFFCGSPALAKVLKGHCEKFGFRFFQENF

Chain of Torsin-1A (Homo sapiens) (O14656 whole entry, looked up): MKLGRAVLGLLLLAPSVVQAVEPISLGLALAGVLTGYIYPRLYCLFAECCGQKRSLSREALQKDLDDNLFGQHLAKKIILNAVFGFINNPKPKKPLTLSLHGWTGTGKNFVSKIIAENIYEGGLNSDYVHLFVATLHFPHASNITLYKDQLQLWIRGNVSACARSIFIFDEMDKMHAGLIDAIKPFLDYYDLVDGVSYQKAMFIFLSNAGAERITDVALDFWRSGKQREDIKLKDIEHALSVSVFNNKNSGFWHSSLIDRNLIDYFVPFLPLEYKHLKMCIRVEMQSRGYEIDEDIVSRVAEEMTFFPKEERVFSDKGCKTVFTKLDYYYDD
Chain of Streptavidin (Streptomyces avidinii) (P22629 whole entry, looked up): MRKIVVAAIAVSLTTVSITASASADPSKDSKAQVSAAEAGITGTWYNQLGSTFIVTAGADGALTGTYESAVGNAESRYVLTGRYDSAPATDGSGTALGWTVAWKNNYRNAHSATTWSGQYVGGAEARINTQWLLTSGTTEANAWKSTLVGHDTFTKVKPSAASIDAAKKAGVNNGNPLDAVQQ
Chain of NADPH oxidase 4 (Homo sapiens) (Q9NPH5 whole entry, looked up): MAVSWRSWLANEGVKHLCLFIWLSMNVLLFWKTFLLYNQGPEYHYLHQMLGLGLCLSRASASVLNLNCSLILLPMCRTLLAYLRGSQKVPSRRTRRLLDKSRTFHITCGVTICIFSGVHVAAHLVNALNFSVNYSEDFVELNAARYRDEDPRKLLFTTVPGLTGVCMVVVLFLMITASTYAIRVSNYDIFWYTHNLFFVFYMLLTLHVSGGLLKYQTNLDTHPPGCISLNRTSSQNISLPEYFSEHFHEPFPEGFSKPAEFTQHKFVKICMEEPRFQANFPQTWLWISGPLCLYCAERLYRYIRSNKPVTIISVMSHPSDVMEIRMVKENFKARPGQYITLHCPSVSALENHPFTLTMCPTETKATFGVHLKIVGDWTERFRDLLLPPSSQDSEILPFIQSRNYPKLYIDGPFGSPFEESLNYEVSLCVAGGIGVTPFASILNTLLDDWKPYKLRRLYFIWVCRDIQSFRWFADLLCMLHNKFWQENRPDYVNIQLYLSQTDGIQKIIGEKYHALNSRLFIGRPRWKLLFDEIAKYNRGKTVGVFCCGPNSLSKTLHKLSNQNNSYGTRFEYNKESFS
Chain of NADPH oxidase 2 (Homo sapiens) (P04839 whole entry, looked up): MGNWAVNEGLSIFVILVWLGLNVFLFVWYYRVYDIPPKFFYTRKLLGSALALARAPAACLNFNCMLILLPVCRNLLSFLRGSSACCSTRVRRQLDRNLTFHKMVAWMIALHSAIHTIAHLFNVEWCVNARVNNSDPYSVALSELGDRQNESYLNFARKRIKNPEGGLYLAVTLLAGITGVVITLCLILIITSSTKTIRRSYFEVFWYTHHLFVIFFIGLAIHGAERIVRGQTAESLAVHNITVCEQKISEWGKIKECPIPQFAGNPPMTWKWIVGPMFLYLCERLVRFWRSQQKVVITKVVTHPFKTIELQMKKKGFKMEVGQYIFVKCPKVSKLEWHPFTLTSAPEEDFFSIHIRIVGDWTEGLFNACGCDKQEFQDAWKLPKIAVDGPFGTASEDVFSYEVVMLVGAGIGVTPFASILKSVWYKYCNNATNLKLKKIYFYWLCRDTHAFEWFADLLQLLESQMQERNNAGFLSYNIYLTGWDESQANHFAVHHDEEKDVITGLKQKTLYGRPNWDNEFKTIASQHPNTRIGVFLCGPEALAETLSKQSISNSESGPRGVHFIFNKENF

SMILES	composite z-score [1]	z-score [2]	z-score [3]	z-score [4]	z-score [5]	composite z-score [6]	composite z-score [7]	composite z-score [8]	composite z-score [9]	composite z-score [10]	z-score [11]	composite z-score [12]	z-score [13]	z-score [14]	z-score [15]	z-score [16]	z-score [17]	z-score [18]	z-score [19]	z-score [20]
C[N+](C)(C)CCCCCCNC(=O)[C@@H]1C[C@@H]2C(=O)N[C@@H](CCCC[N+](C)(C)C)C(=O)N2[C@@H]1c1ccc(O)cc1	0.107 and -0.0086	0.0047 (inactive) and 0.0071 (inactive)	-0.424 (inactive) and -0.439 (inactive)	-0.532 (inactive) and -1.08 (inactive)	-1.2 (inactive) and 0.128 (inactive)	-0.392 and -0.129	-0.128 and -0.0375	0.854 and -0.609	0.0983 and -0.498	1.61 and 2.12	0.877 (inactive) and 0.123 (inactive)	-0.0011 and -0.149	0.973 (inactive) and 1.9 (inactive)	0.106 (inactive) and 0.554 (inactive)	-0.0454 (inactive) and 0.0605 (inactive)	-0.115 (inactive) and 0.375 (inactive)	-0.336 and -0.254	-0.441 (inactive) and -0.988 (inactive)	0.105 (inactive) and -0.431 (inactive)	0.58 and -0.839
C=CCN(C(=O)C1N(CCOCCO)C(=O)C2C(C(=O)O)C3C=CC21O3)C(C)(C)C (stereo not given)	-0.908 and -0.886	-0.773 (inactive) and -0.325 (inactive)	-0.000915 (inactive) and -1.27 (inactive)	-0.627 (inactive) and 0.0605 (inactive)	-0.581 (inactive) and 0.0532 (inactive)	-0.875 and -0.873	-0.179 and -0.319	-1.93 and -2.63	-2.59 and -1.82	-0.783 and -1.34	-0.265 (inactive) and -0.45 (inactive)	-0.161 and -0.695	0.901 (inactive) and -0.5 (inactive)	0.264 (inactive) and 0.438 (inactive)	-0.944 (inactive) and -0.84 (inactive)	-0.305 (inactive) and -0.108 (inactive)	0.0267 and 0.353	0.388 (inactive) and 0.883 (inactive)	0.292 (inactive) and -0.3 (inactive)	1.19 and -0.295
COc1ccc(-c2ccc3c(n2)CCCN3CC(O)CN2CCCc3nc(-c4ccc(Br)cc4)ccc32)cc1 (stereo not given)	0.353 and 0.0813	-1.86 (inactive) and -0.196 (inactive)	0.766 (inactive) and 0.0378 (inactive)	-0.434 (inactive) and -0.161 (inactive)	-0.152 (inactive) and -0.116 (inactive)	1.41 and 0.932	0.136 and 0.204	0.438 and 0.224	0.528 and 0.588	1.03 and 0.76	-0.018 (inactive) and 0.615 (inactive)	0.684 and 0.209	5.79 (inactive) and 1.91 (inactive)	1.07 (inactive) and 0.581 (inactive)	0.387 (inactive) and 0.0102 (inactive)	0.322 (inactive) and 0.32 (inactive)	-0.506 and -0.456	0.181 (inactive) and 2.63 (inactive)	0.169 (inactive) and 0.657 (inactive)	-2.32 and -0.243
C=C[C@@H](OC)[C@H](O)c1ccc(OCCO)cc1	-0.825 and -0.361	0.423 (inactive) and -2.25 (inactive)	-0.765 (inactive) and -0.622 (inactive)	-0.883 (inactive) and -0.184 (inactive)	-0.812 (inactive) and -1.15 (inactive)	-0.912 and -1.1	-0.271 and -0.128	-1.95 and -1.96	-2.39 and -0.212	0.18 and -0.247	-0.368 (inactive) and 2.73 (inactive)	-0.0984 and -0.53	-0.167 (inactive) and 1.57 (inactive)	0.139 (inactive) and -0.317 (inactive)	-0.123 (inactive) and -0.29 (inactive)	0.278 (inactive) and -0.993 (inactive)	-0.424 and 2.8	-0.394 (inactive) and -0.426 (inactive)	-0.164 (inactive) and -0.249 (inactive)	-0.743 and -1.57
CC(CO)N1C(=O)[C@@H]2C3C(=O)OCCC=C[C@H]3OC23C=CCN(Cn2nnc4ccccc42)C(=O)[C@@H]13 (stereo not given in full)	-0.757 and 0.0538	-0.095 (inactive) and -0.464 (inactive)	0.422 (inactive) and -0.131 (inactive)	-0.208 (inactive) and -1.44 (inactive)	-0.372 (inactive) and 0.774 (inactive)	-0.909 and -0.228	-0.0675 and -0.0405	-1.13 and 1.95	-0.987 and 0.603	-1.26 and 0.935	0.326 (inactive) and -0.353 (inactive)	-0.199 and 0.241	0.464 (inactive) and 3.04 (inactive)	-0.0088 (inactive) and 0.83 (inactive)	0.879 (inactive) and 0.711 (inactive)	0.163 (inactive) and 0.114 (inactive)	0.798 and 0.483	1.14 (inactive) and 1.44 (inactive)	0.249 (inactive) and 0.774 (inactive)	1.47 and 2.83
